We go through eight molecules from PubChem BioAssay (NCI).

SMILES strings stand for the structures. This is part of a sample that, as a whole, favours compounds with a hit. Of some 83,000 tested, about 20% had one in any assay.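 Treatment: one concentration, 48 hours, 96-well format. Scoring: percent growth, with anything below 10 considered active.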 Unmarked numbers belong to inactive results. Calls of active or inactive are those of the source.

Test systems include NCI-H23 lung; NCI-H226 lung; NCI-H322M lung; HOP-62 NSCLC; NCI-H460 lung; HOP-92 NSCLC; NCI-H522 lung; A549/ATCC NSCLC; 786-0 renal; COLO 205 colon; DU-145 prostate; K-562 leukemia; MDA-MB-231 breast; RXF 393 renal; SF-268 CNS; SF-295 CNS; SF-539 CNS; UACC-257 melanoma; M14 melanoma.
What all share (test): NCI-60 one-dose screen, 48 h (100 = growth as untreated, 0 = no growth, -100 = all killed)
What all share (details): 10 µM unless noted

Consider `COc1c(N)c2c(c([N+](=O)[O-])c1OC)C(=O)OC2`, for which the growth with NCI-H23 lung is 120%; with NCI-H226 lung it was 110%; in the assay with NCI-H322M lung it was 99.8%; in the assay on HOP-62 NSCLC it was 107%; in the assay with NCI-H460 lung, 113%; in the assay on HOP-92 NSCLC it was 92.3%. Also, the growth was 98.6% in the assay on NCI-H522 lung; 96.1% in the assay with A549/ATCC NSCLC; 102% in the assay on 786-0 renal; 116% in the assay on COLO 205 colon; 116% in the assay with DU-145 prostate; 119% in the assay with K-562 leukemia. The growth in the assay with MDA-MB-231 breast is 115%; in the assay with RXF 393 renal it was 112%; in the assay with SF-268 CNS, 106%; in the assay on SF-295 CNS, 107%; in the assay with SF-539 CNS, 104%; in the assay with UACC-257 melanoma, 102%. Besides, the growth in the assay on M14 melanoma was 109%.

As for `Oc1cccc2oc(=S)[nH]c12`, the growth in the assay on NCI-H23 lung is 104%; in the assay on NCI-H226 lung, 106%; in the assay on NCI-H322M lung it was 128%; with HOP-62 NSCLC, 104%; with NCI-H460 lung, 116%; with HOP-92 NSCLC, 102%. In addition, the growth in the assay with NCI-H522 lung is 101%; in the assay on A549/ATCC NSCLC it was 107%; in the assay with 786-0 renal it was 106%; in the assay on COLO 205 colon it was 117%; with DU-145 prostate, 118%; in the assay on K-562 leukemia it was 118%. Also, the growth was 99.1% with MDA-MB-231 breast; 112% with RXF 393 renal; 111% with SF-268 CNS; 118% in the assay with SF-295 CNS; 88.8% with SF-539 CNS; 114% in the assay with UACC-257 melanoma. Further, the growth with M14 melanoma is 111%.

On to `Cc1ccc2[nH]cc(-c3nc(-c4cn(C)c5ncccc45)cs3)c2c1`, for which the growth in the assay on NCI-H23 lung is 74.7%; in the assay on NCI-H226 lung it was 74.2%; in the assay with NCI-H322M lung, 101%; in the assay with HOP-62 NSCLC it was 105%; in the assay with NCI-H460 lung it was 91.4%; with HOP-92 NSCLC, 74.6%. Moreover, the growth in the assay on NCI-H522 lung is 86.5%; in the assay on A549/ATCC NSCLC, 75.5%; in the assay on 786-0 renal it was 91.3%; with COLO 205 colon, 97.9%; with DU-145 prostate, 97.7%; in the assay on K-562 leukemia, 59.4%. The growth with MDA-MB-231 breast was 83.4%; with RXF 393 renal, 100%; with SF-268 CNS it was 97%; in the assay with SF-295 CNS, 77.9%; in the assay with SF-539 CNS, 93.8%; in the assay on UACC-257 melanoma, 94%. The growth in the assay with M14 melanoma was 80%.

For `c1ccc2c(-c3nc(-c4c[nH]c5ncccc45)cs3)c[nH]c2c1`, the growth in the assay with NCI-H23 lung was 97.5%; in the assay with NCI-H226 lung, 97.9%; in the assay with NCI-H322M lung it was 91.1%; with HOP-62 NSCLC, 83.2%; in the assay with NCI-H460 lung, 115%; in the assay on HOP-92 NSCLC it was 65.7%. The growth is 85.2% in the assay on NCI-H522 lung; 100% in the assay with A549/ATCC NSCLC; 93.4% in the assay with 786-0 renal; 66.3% with COLO 205 colon; 112% in the assay on DU-145 prostate; 106% in the assay with K-562 leukemia. Moreover, the growth with MDA-MB-231 breast was 79.9%; in the assay with RXF 393 renal, 116%; in the assay on SF-268 CNS, 111%; in the assay with SF-295 CNS, 119%; in the assay with SF-539 CNS, 99.3%; in the assay with UACC-257 melanoma, 109%. Moreover, the growth in the assay on M14 melanoma is 99.8%.

`CC(=O)O[C@H]1CC[C@@]2(C)C(=CC[C@@H]3[C@@H]2CC[C@]2(C)C(=O)N(O)C(=O)C[C@@H]32)C1`: the growth is 68% in the assay on NCI-H23 lung; 107% in the assay on NCI-H226 lung; 91.9% with NCI-H322M lung; 68.5% in the assay with HOP-62 NSCLC; 60.8% with NCI-H460 lung; 93% with HOP-92 NSCLC. Besides, the growth in the assay with NCI-H522 lung was 75.5%; with A549/ATCC NSCLC, 86.9%; in the assay on 786-0 renal it was 81.1%; in the assay with COLO 205 colon, 112%; with DU-145 prostate it was 86.9%; in the assay on K-562 leukemia, 49.9%. Further, the growth is 97.9% in the assay on MDA-MB-231 breast; 74% with RXF 393 renal; 91.7% in the assay on SF-268 CNS; 98.9% with SF-295 CNS; 105% in the assay with SF-539 CNS; 106% in the assay with UACC-257 melanoma. Also, in the assay with M14 melanoma, the growth was 96.4%.

Regarding `COc1ccc2[nH]cc(-c3nc(-c4c[nH]c5ncccc45)cs3)c2c1`, the growth is 48.3% in the assay on NCI-H23 lung; 53.2% in the assay with NCI-H226 lung; 44.5% in the assay with NCI-H322M lung; 53.5% with HOP-62 NSCLC; 21.8% in the assay with NCI-H460 lung; 25.9% in the assay with HOP-92 NSCLC. The growth in the assay with NCI-H522 lung was 31.3%; in the assay with A549/ATCC NSCLC, 22.4%; with 786-0 renal it was 16.2%; with COLO 205 colon, -10.2% (active); with DU-145 prostate it was 47.1%; with K-562 leukemia, 18.3%. For the same molecule, the growth with MDA-MB-231 breast is 39.1%; in the assay on RXF 393 renal, 1.36% (active); in the assay with SF-268 CNS, 58.8%; with SF-295 CNS, 10.6%; with SF-539 CNS, 25.2%; with UACC-257 melanoma, -57% (active). Besides, the growth in the assay on M14 melanoma was 16.1%.

Consider `N#CC1C(=N)Cc2ccccc2-c2ccccc21` (configuration not stated), for which the growth is 57.1% in the assay with NCI-H23 lung; 77.8% in the assay with NCI-H226 lung; 78.5% in the assay on NCI-H322M lung; 57.6% with HOP-62 NSCLC; 27% in the assay on NCI-H460 lung; 49.6% with HOP-92 NSCLC. For the same molecule, the growth with NCI-H522 lung was 8.86% (active); with A549/ATCC NSCLC, 42.1%; in the assay with 786-0 renal, 65.6%; with COLO 205 colon, 51.4%; with DU-145 prostate, 75.8%; with K-562 leukemia it was 16%. In addition, the growth with MDA-MB-231 breast was 57.2%; in the assay with RXF 393 renal, 58.4%; in the assay on SF-268 CNS, 61%; with SF-295 CNS, 49%; in the assay on SF-539 CNS, 63.4%; in the assay with UACC-257 melanoma, 51.5%. Also, in the assay with M14 melanoma, the growth was 16.2%.

Turning to `C(=C\c1c[nH]c2ccccc12)/c1ccc2ccccc2n1`, the growth in the assay with NCI-H23 lung was 91.3%; with NCI-H226 lung, 76.5%; in the assay on NCI-H322M lung it was 77.5%; with HOP-62 NSCLC, 89.6%; with NCI-H460 lung, 79.7%; with HOP-92 NSCLC, 61.3%. For the same molecule, the growth in the assay on NCI-H522 lung was 53.8%; in the assay with A549/ATCC NSCLC, 63.3%; in the assay on 786-0 renal, 77.8%; in the assay on COLO 205 colon, 84.4%; with DU-145 prostate it was 92.7%; in the assay with K-562 leukemia it was 51.9%. Further, the growth with MDA-MB-231 breast was 56.4%; in the assay on RXF 393 renal, 92.1%; with SF-268 CNS, 71.4%; with SF-295 CNS it was 81.4%; in the assay on SF-539 CNS it was 87.9%; in the assay on UACC-257 melanoma, 90.2%. Also, the growth in the assay with M14 melanoma is 82.2%.
